# Sampled rows, rich in hits. Any-hit rate of the full collection: about 11%.
# HPGD inh: inhibitors of human 15-hydroxyprostaglandin dehydrogenase (HPGD); AID 894; Potency, µM, for the others: at the highest dose activity change, negative = inhibition, usual class: inhibitors; actives 4.3% (n = 150,000); P15428; purified HPGD, NADH fluorescence kinetic, PGE2 substrate; also: potency is read from the fitted curve at half-maximal effect
#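 20 nM HPGD preincubated 15 min at room temperature with compound in 50 mM Tris-HCl pH 8, 0.01% Tween 20. Started with 1 mM NAD+ and 30 uM prostaglandin E2; NADH fluorescence (360/450 nm) read 5 times over 30-s intervals, last minus first.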
# PNC assembly inh: blocks assembly of the perinucleolar compartment | AID 2417 | PC3M PTB-GFP, PNC prevalence imaging, 16 h; active compounds read low | activity change (PNC), negative = inhibition, % at 10 µM | actives 3.1% (n = 140,000);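 active = readout at or below -70, meaning at least 70% loss of cells showing the perinucleolar compartment, a nuclear body marking cancer cells; inconclusive = readout between -30 and a set limit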;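 also: plate controls were DMSO wells for no effect and camptothecin positive control wells for full effect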
#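 Compounds are pinned in duplicate onto adhered PC3M cells stably expressing GFP-tagged PTB and incubated 16 h at 37 C. Cells are then fixed, nuclei stained with Hoechst, and PNC-positive cells counted.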
# ALDH1A1 block: blocks purified human ALDH1A1 activity; actives 7.3% (n = 220,000); Potency, µM (highest dose often 75.3 µM), without a hit: top-dose activity, negative = inhibition, actives largely listed as inhibitors; Purified ALDH1A1, NADH fluorescence, propionaldehyde substrate;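 also: potency is read from the fitted curve at half-maximal effect; plate controls were no enzyme wells and a reference inhibitor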
# Target sequence (P00352 whole entry, looked up): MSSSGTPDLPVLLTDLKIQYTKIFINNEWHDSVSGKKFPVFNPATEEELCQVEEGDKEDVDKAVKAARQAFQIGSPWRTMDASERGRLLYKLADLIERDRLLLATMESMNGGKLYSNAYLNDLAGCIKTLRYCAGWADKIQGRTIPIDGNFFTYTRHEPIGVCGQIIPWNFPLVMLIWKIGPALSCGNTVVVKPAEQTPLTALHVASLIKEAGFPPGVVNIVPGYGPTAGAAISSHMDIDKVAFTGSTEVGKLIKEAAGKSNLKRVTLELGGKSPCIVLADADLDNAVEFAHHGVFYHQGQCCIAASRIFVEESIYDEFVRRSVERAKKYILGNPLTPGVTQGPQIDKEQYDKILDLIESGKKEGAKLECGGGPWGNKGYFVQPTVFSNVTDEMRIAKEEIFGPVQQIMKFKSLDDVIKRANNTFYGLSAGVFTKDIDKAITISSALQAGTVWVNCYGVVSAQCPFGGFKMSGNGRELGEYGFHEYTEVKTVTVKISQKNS
# The depositor's hits bear a star; ? = inconclusive; nt = no result shown; [ ] = remark or other dose. Unless noted, calls follow the shape of the dose curve; as a rule, active = well fitted inhibition curve with a large enough effect (not every such curve was filed as active); inconclusive = small, poorly fitted or top-dose-only effect, or another doubt; inactive = no such curve, though single readings can be large or run the other way. Unless noted, % is scaled to controls: 0 for no effect and ±100 for the full control effect.
SMILES,HPGD inh,PNC assembly inh,ALDH1A1 block
O=C(O)c1ccccc1SC1CC(=O)N(c2ccc3c(c2)OCO3)C1=O (centres undefined),nt,nt,1.26µM*
CN1CCN(C(=O)CC2(CC(=O)O)CCCC2)CC1,nt,nt,4.0%
Cc1cccc(C)c1N(CC(=O)Nc1cccc(N(C)S(C)(=O)=O)c1)S(C)(=O)=O,-14.2%,30.9,22.4µM*
COC(=O)CC[C@@H](C)[C@H]1CC[C@H]2[C@@H]3CC[C@@H]4C[C@H](O)CC[C@]4(C)[C@H]3C[C@H](O)[C@]12C,-1.3%,nt,5.1%
Cc1[nH]n(-c2ccc([N+](=O)[O-])cc2)c(=O)c1C=NCCN1CCN(C(=O)c2ccccc2)CC1,-18.1%,2.6,-10.3%
C=COCCNC(=S)Nc1ccccc1,nt,nt,0.9%
CCCOC(=O)Nc1cc(OC)ccc1[N+](=O)[O-],nt,nt,-5.0%
CCOc1cc(/C=C2\SC(=Nc3ccccc3)N(c3ccccc3)C2=O)ccc1OCC(=O)O,-5.3%,-25.8,?
O=C(CSCc1ccc(Cl)cc1)NCc1ccc2c(c1)OCO2,-22.0%,-10.5,-5.3%
N[C@@H](Cc1ncccn1)C(=O)O,-4.0%,nt,-12.3%[13.5 µM]
CCOc1ccc2nc(C)cc(C(=O)O)c2c1,?,-5.0,?
COc1ccc(C)cc1NS(=O)(=O)c1ccc(NS(=O)(=O)c2ccc(NC(C)=O)cc2)cc1,-13.3%,10.2,22.4µM*
c1cc2c(cc1Nc1nc(-c3ccc4c(c3)OCO4)cs1)OCCO2,-17.1%,?,17.8µM*
COC(=O)/C(=C\C(=O)c1ccccc1)Nc1cccc(C(F)(F)F)c1,-10.2%,-12.6,?
CNC(=S)N1CCc2ccccc2C1,-13.8%,?,2.8%
Cc1cc(N)c2ccccc2n1,nt,nt,-2.6%
COCC(C)NC(=O)c1cccc(Cl)c1 (centres undefined),?,-28.7,1.0%
Cc1cc(C(=O)Nc2c(C)nn(Cc3c(Cl)cccc3Cl)c2C)no1,-19.3%,55.5,0.5%
O=c1n(Cc2cc3c(cc2Cl)OCO3)c(=O)n2n1CC[C@H]1/C(=N\OC[C@@H](O)COCc3ccco3)[C@H]3O[C@@H]3[C@@H](O)[C@@H]12,nt,nt,-4.5%[13.5 µM]
COc1cccc(-c2ccc3ncnc(N4CCOCC4)c3c2)c1,nt,nt,47.3%
O=C(COc1ccc(S(=O)(=O)NC2CCCCC2)cc1Cl)NCc1ccc2c(c1)OCO2,-20.7%,2.0,-4.5%
CC(C)CC(=O)NC(NC(=S)Nc1ccccc1)C(Cl)(Cl)Cl (centres undefined),nt,nt,-4.7%
CSc1cccc(NC(=S)N(Cc2ccccc2)Cc2cccnc2)c1,nt,nt,-6.5%
Cc1cc(NC(=O)CCSc2ccccc2)ccc1Br,-5.0%,47.0,-8.4%
COc1cc(NC(=O)c2ccccc2F)c(OC)cc1NC(=O)CN1CCOCC1,nt,nt,25.1µM*
SMILES,HPGD inh,PNC assembly inh,ALDH1A1 block
COc1cc(C(CC(=O)O)n2cnnn2)ccc1OC(C)C (centres undefined),nt,nt,4.1%
COc1ccc(CCC(=O)Nc2cccc(Cl)c2)cc1,-8.6%,-82.7*,-11.2%
Cc1cc(C(=O)N[C@H](c2ccccc2)[C@@]2(C)C[C@@H]2[C@@H](C)C(=O)Nc2ccc3ccccc3c2)n(C)n1,-7.7%,48.9,15.8µM*
CC(C)C1CC(CCNCc2ccc(N(C)C)cc2)(c2ccccc2)CCO1 (centres undefined),nt,-27.8,20µM*
Cc1ccc(/C=C/C(=O)Nc2cccnc2)o1,22.4µM*,?,10µM*
Cc1cccc(NC(=O)CCC(=O)N/N=C/c2ccco2)c1,-13.2%,30.6,8.7%
Cc1cc2c(N)cccc2nn1,-23.4%,27.2,3.98µM*
Brc1ccccc1-c1nnc2sc(Cc3ccccc3)nn12,15.8µM*,23.8,-14.2%
COc1ccc(CN(CC2CCCO2)C(=O)c2cc3ccccc3oc2=O)cc1 (centres undefined),nt,nt,-1.7%
O=C1CCCC/C1=C\Nc1ccc(O)cc1,-23.2%,-116.6*,14.1µM*
CCCOc1ccc(OCCSc2nnc(N)s2)cc1,5.01µM*,19.9,7.4%
Cc1ccccc1OCC(=O)OCC(=O)Nc1ccc(N2CCOCC2)cc1,nt,nt,-5.0%
CC(C)CN(CCCNC(=O)CN1C(=O)COc2ccc(S(=O)(=O)N3CCCC3)cc21)CC(C)C,nt,nt,4.1%
CN(C)C(=O)NC(O)C(Cl)Cl (centres undefined),-20.3%,?,?
CCN(CC(=O)Nc1ccc2c(c1)OCCO2)S(=O)(=O)c1cccs1,-15.4%,11.7,?
Cc1ccc(S(=O)(=O)N(c2nc(N(C)C)nc(N(C)C)n2)n2cnnc2)cc1,-5.5%,8.5,5.01µM*
Cc1cccc(OCC(=O)Nc2nnc(-c3ccco3)s2)c1,nt,nt,31.6µM*
Cc1cnc(CNc2nc(-c3ccc4c(c3)OCO4)nc3ccccc23)cn1,-22.7%,nt,-13.5%
O=c1c2ccccc2nnn1Cc1ccccc1Cl,nt,nt,-8.0%
CCN(CC)CCCNc1nc(-c2ccccc2)nc2ccccc12,-13.0%,-100.0*,-2.9%
CCS(=O)(=O)c1ccc2oc(Nc3ccc(C(C)C)cc3)nc2c1,3.98µM*,28.1,3.98µM*
O=C(NC1=NCCS1)C12CC3CC(CC(C3)C1)C2,nt,nt,-1.7%
N#Cc1ccc(OCC(=O)N/N=C(\CCC(=O)O)c2cccs2)cc1,nt,nt,-2.8%
COc1ccc(S(=O)(=O)NCCSc2ccc(C)cc2)cc1OC,-23.2%,6.5,5.01µM*
CC(Oc1ccc(Cl)cc1Cl)C(=O)NNC(=O)C(=O)N1CCCCC1 (centres undefined),-7.1%,25.0,-2.4%
SMILES,HPGD inh,PNC assembly inh,ALDH1A1 block
CN1CCN(C(=S)c2cn(Cc3ccccc3F)c3ccccc23)CC1,nt,nt,-5.3%
CCn1cc(C(=O)NCC2CCCO2)c(=O)c2cc(S(=O)(=O)N3CCC(C)CC3)ccc21 (centres undefined),-5.9%,?,-1.6%
CO[C@H]1COC(=O)C/C=C\[C@@H](C)[C@H](OC)COC(=O)CCC[C@@H]1C,nt,nt,2.5%[13.5 µM]
CC(C)c1ccc(C2NC(=S)NC3=C2C(=O)CCC3)cc1 (centres undefined),-2.2%,5.4,3.98µM*
CC1CCCCN1C(=O)Nc1cccc(Cl)c1 (centres undefined),22.4µM*,?,22.4µM*
N#CCCCS(=O)(=O)c1nnnn1-c1ccc(Br)cc1,-10.3%,nt,20µM*
CCCOc1ccc(N2C(=O)CC(SCc3nc4ccccc4[nH]3)C2=O)cc1 (centres undefined),nt,nt,15.8µM*
O=C(COC(=O)C(Cc1ccccc1)NC(=O)c1ccc(Cl)cc1)c1ccc(Cl)cc1 (centres undefined),-9.0%,-0.8,?
CC(C)CC(NC(=O)C1CCC(C)CC1)C(=O)Nc1ccc2c(c1)OCCO2 (centres undefined),-9.1%,16.0,7.0%
CCOC(=O)N1CCC(Nc2c(N3CCN(c4cccc(C(F)(F)F)c4)CC3)c(=O)c2=O)CC1,-24.0%,-21.5,-14.3%
Cc1cc(C)cc(C(=O)N(NC(=O)Nc2ccc(Cl)cc2)C(C)(C)C)c1,-3.6%,15.5,7.7%
O=C(CCc1ccc(S(=O)(=O)NCc2ccccc2)cc1)NCc1ccco1,-14.9%,2.5,?
CC(=O)C1=C(O)C(=O)N(c2nccs2)C1c1ccccc1 (centres undefined),-8.0%,-19.4,?
CC(C)C[C@@H](CC(=O)N[C@@H](CCCN)CC(=O)N[C@@H]1CCCC[C@H]1C(=O)N[C@H](CC(=O)N[C@@H](CCC(=O)O)CC(=O)O)Cc1ccccc1)NC(=O)[C@@H]1CCCC[C@H]1N,0.2%,nt,-12.3%

# Assay outcomes: PubChem, National Center for Advancing Translational Sciences (NCATS)
